Experimental data reported in PubChem BioAssay.
Active and inactive are the calls of the source.

Key:
[1] = small molecules captured by biotinylated probe aFSTL3 – biochemical, small-molecule microarray, fluorescence 635/667, stem cell growth factor project, primary screen (AID 1064); conditions: higher = more signal;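 also: measures binding of the biotinylated anti-FSTL3 antibody to printed compounds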
[2] = binders from COS7 lysate, DM2A8 probe, primary screen, torsin A project, cell lysate, small-molecule microarray, fluorescence 635/667 (AID 1065); conditions: higher = more signal, COS7 lysate expressing mutant human TOR1A
[3] = small molecules captured by biotinylated probe aFGF2 – biochemical, small-molecule microarray, fluorescence 635/667, stem cell growth factor project, primary screen (AID 1067); conditions: higher = more signal;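 also: measures binding of biotinylated aFGF2 protein to printed compounds on slides; z-score merges feature fluorescence and signal-to-noise across triplicate slides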
[4] = small molecules captured by biotinylated probe aFGF10 – biochemical, small-molecule microarray, fluorescence 635/667, stem cell growth factor project, primary screen (AID 1071); conditions: higher = more signal;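 also: score merges 667 nm spot intensity and signal to noise from triplicate slides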
[5] = biological target: Neurogenic locus notch homolog protein 2 (Homo sapiens) (UniProt Q04721); experiment: small molecules binding Notch2 protein – biochemical, small-molecule microarray, 635 nm fluorescence, stem cell growth factors, primary screen (AID 1073); conditions: higher = more signal
[6] = biological target: Pro-neuregulin-1, membrane-bound isoform (Homo sapiens) (UniProt Q02297); experiment: small molecules binding neuregulin-1 protein – biochemical, small-molecule microarray, fluorescence 635/667, psychiatric disease protein project, primary screen (AID 1075); conditions: NRG1 binding, 635 nm fluorescence, higher = more signal;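 also: score combines 667 nm spot fluorescence with signal to noise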
[7] = test system: Neuregulin-1 EGF-like domain; experiment: small molecules binding NRG1 EGF domain – biochemical, small-molecule microarray, 635 nm fluorescence, primary screen (AID 1081); conditions: higher = more signal;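 also: binding of the protein to compounds printed on small-molecule microarray slides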
[8] = FRG1 expression reporter modulators in myotubes – cell-based, C2C12 myotubes, firefly/Renilla luciferase, luminescence, FRG1 inhibition for FSHD, primary screen (AID 1084); conditions: FRG1 promoter luciferase, higher = more signal, called active from +8 up or from −8 down
[9] = small molecules captured by biotinylated probe aFST – biochemical, small-molecule microarray, fluorescence 635/667, stem cell growth factor project, primary screen (AID 1086); conditions: higher = more signal;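 also: score merges 667 nm fluorescence with signal-to-noise of each printed compound spot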
[10] = binders of probe aHhip on microarray, primary screen, stem cell growth factor project, biochemical, small-molecule microarray, fluorescence 635/667 (AID 1087); conditions: higher = more signal;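 also: score merges spot fluorescence at 667nm with spot signal to noise ratio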

Sequence of Pro-neuregulin-1, membrane-bound isoform (Homo sapiens) (Q02297 whole entry, looked up, the tested form may be a part, canonical isoform): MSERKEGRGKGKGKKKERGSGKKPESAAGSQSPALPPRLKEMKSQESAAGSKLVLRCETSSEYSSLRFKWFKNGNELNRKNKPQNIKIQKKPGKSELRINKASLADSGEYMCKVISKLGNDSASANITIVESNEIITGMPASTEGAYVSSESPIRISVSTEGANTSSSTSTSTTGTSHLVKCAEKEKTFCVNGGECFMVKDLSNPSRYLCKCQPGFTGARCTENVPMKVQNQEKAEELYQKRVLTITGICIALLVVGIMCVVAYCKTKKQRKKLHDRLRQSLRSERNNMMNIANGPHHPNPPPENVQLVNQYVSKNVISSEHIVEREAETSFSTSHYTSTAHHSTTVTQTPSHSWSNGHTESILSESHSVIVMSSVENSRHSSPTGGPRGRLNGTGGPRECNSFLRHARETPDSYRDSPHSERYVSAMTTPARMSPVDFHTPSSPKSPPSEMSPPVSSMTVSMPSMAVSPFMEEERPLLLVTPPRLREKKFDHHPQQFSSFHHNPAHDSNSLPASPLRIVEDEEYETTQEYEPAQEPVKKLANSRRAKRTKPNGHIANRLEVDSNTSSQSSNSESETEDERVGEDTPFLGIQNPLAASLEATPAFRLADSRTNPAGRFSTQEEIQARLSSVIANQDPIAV
Sequence of Neurogenic locus notch homolog protein 2 (Homo sapiens) (Q04721 whole entry, looked up, canonical isoform): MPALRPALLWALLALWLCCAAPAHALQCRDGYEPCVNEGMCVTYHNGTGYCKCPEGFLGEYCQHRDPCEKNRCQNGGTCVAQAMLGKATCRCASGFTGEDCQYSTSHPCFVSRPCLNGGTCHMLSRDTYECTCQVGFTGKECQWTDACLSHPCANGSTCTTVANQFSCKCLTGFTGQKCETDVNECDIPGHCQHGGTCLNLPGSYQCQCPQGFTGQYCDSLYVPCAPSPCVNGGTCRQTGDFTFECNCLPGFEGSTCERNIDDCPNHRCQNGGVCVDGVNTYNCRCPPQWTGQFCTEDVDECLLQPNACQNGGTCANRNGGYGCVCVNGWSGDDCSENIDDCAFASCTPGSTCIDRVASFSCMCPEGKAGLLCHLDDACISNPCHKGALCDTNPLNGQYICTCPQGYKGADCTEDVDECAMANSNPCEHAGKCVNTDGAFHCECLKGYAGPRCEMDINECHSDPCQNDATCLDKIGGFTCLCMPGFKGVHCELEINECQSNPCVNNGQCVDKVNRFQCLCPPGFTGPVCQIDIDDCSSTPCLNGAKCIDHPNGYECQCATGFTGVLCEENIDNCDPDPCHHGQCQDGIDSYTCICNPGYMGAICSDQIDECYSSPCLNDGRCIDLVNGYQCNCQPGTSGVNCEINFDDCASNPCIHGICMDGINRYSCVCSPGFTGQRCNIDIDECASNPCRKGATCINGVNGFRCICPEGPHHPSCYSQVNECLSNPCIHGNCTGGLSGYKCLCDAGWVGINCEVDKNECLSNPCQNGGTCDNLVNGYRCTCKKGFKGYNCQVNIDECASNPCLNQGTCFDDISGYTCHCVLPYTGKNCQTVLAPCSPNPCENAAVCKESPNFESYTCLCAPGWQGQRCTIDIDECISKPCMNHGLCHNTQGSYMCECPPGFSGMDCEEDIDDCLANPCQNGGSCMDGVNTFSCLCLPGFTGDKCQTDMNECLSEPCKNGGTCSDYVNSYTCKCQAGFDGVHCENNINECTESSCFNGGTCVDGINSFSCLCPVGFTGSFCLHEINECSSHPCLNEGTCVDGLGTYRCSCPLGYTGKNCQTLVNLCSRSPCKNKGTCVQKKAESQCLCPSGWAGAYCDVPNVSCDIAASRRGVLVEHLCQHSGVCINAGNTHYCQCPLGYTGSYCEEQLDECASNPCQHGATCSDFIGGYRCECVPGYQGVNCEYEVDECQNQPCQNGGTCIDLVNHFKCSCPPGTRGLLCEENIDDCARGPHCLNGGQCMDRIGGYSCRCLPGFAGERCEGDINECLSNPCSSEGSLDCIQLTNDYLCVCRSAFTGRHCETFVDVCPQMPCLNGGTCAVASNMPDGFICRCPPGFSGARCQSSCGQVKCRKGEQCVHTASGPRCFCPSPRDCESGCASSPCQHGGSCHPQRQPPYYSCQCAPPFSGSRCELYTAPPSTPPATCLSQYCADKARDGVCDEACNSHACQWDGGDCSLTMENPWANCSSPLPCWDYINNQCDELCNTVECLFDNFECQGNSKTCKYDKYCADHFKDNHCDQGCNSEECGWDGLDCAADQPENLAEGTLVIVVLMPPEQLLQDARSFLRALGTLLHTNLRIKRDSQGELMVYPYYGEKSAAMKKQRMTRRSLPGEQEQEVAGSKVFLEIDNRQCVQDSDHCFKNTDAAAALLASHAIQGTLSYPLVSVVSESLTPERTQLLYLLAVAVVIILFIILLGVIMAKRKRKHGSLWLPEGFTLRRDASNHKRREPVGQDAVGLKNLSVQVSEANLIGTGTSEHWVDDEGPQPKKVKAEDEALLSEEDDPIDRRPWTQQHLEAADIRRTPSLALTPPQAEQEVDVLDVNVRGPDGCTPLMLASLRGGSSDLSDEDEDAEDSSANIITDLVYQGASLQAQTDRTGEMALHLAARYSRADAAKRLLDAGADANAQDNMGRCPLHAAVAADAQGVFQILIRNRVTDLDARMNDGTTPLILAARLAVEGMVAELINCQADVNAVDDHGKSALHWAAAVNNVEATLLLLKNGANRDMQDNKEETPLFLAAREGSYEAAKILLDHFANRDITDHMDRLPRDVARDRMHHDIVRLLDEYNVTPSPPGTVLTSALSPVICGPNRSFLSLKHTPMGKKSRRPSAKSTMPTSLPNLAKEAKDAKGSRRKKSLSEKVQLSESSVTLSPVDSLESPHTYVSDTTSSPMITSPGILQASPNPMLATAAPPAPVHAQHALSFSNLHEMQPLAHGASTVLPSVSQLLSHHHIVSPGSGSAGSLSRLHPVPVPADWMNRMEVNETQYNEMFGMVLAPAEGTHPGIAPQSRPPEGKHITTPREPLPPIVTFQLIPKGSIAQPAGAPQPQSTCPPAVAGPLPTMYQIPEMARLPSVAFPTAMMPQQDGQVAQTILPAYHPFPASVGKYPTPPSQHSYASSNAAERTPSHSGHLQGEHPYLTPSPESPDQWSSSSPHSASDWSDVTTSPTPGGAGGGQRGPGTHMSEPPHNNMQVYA

SMILES	composite z-score [1]	composite z-score [2]	composite z-score [3]	composite z-score [4]	composite z-score [5]	composite z-score [6]	composite z-score [7]	z-score [8]	composite z-score [9]	composite z-score [10]
C=CC[C@@H]1C=C[C@H](ON=C(C)CCN2CCCc3nc(C)c(C)cc32)[C@@H](CO)O1	0.886	1.26	0.208	0.435	0.945	-0.387	0.83	1.67 (inactive)	1.48	1.31
O=C1CCCC=C1C(O)c1ccc([N+](=O)[O-])cc1 (stereo not given)	-0.396	0.267	-0.187	0.535	0.254	-0.832	-0.0876	0.925 (inactive)	-0.315	-0.355
CCOC(=O)CCN1C(=O)[C@H]2[C@H]3[C@H](O)[C@H](O)CC(=NOCC(C)C)[C@@H]3CC[C@H]2C1=O	-0.784	1.88	-0.234	-1.05	-0.567	-0.849	0.296	-0.398 (inactive)	-0.595	-0.0994
O=C1[C@H]2[C@H]3[C@H](O)[C@H](O)CC(=NOC[C@@H](O)COCc4ccco4)[C@@H]3CC[C@H]2C(=O)N1c1cccc(Oc2ccccc2)c1	-0.424	-0.78	-0.172	-0.177	-1.08	-0.628	-0.554	-0.0105 (inactive)	-0.465	-0.179
CC(C)CN1CCc2nc(-c3ccccc3)c3c(c2C1)CO[C@@H](C)C3	-0.277	0.306	-0.0291	0.923	1.31	0.43	0.846	0.955 (inactive)	0.147	-0.16
COC(=O)[C@H](C)NC(=O)CCC1CC(OC(=O)NCc2cccc3ccccc23)CC2(CCCC(COC(=O)NCc3ccccc3)O2)O1 (stereo not given in full)	-0.425	-0.261	0.026	0.329	1.39	0.853	0.78	2.13 (inactive)	0.2	-0.374
COC(=O)[C@H](C)NC(=O)CCC1CC(OC(=O)NCc2ccc3c(c2)OCO3)CC2(CCCC(COC(=O)NCCC(C)C)O2)O1 (stereo not given in full)	-0.312	0.255	-0.0837	0.338	0.821	1.14	0.808	1.52 (inactive)	0.0929	-0.318
CC(=O)OC[C@H]1O[C@H](CC=NOC(C)CN2CCCc3nc(C)c(C)cc32)C=C[C@@H]1OC(C)=O (stereo not given in full)	-0.255	0.28	-0.0621	0.677	0.804	-0.188	0.819	0.437 (inactive)	0.371	0.0637
CCOC(=O)CCN1C(=O)[C@H]2[C@H]3[C@H](O)[C@H](O)CC(=NOCC=C(C)CCC=C(C)C)[C@@H]3CC[C@H]2C1=O	0.149	1.13	-0.133	0.84	0.845	0.258	0.658	-0.594 (inactive)	0.42	0.0515
COC(=O)[C@H](C)NC(=O)CC=C[C@@H](C)[C@@H]1C=C[C@H](O)[C@@H](CO)O1	-0.636	0.677	-0.134	0.538	0.0931	-0.419	0.655	0.439 (inactive)	0.258	-0.0645
O=C1[C@H]2[C@H]3[C@H](O)[C@H](O)CC(=NOCc4ccccc4)[C@H]3CC[C@H]2C(=O)N1C1CCCCC1	-0.483	0.357	-0.0934	0.412	0.691	0.195	1.03	0.111 (inactive)	0.404	-0.0645
O=C1C=C[C@@H](O)[C@@H]2[C@@H]3C(=O)N(Cc4ccc5c(c4)OCO5)C(=O)[C@@H]3CC[C@@H]12	-0.624	-0.0026	-0.0925	0.28	0.628	0.199	0.764	0.189 (inactive)	0.233	0.0722
O=C(NN=C1C[C@@H](O)[C@@H](O)[C@@H]2[C@@H]3C(=O)N(Cc4ccc5c(c4)OCO5)C(=O)[C@@H]3CC[C@@H]12)OCc1ccccc1	0.595	-0.183	-0.0467	0.107	0.133	0.022	-0.17	1.78 (inactive)	0.312	-0.134
COC(=O)CC=C[C@@H](C)[C@@H](C=NOC[C@@H](C)[C@H](OCc1ccccc1)C(C)C)OC	-0.598	-0.163	-0.0985	0.229	0.0445	-0.296	0.413	0.947 (inactive)	-0.0348	-0.395
CC(=O)OC[C@H]1O[C@H](CC=NO[C@H](C)c2cn([C@@H]3COC[C@H]3O)nn2)C=C[C@@H]1OC(C)=O	-0.239	0.0556	-0.131	0.294	0.277	-0.0528	0.422	-0.956 (inactive)	-0.149	-0.0673
CO[C@@H](C1CCCCC1)[C@@H](C)[C@H](OCc1cccc(Br)c1)[C@@H](C)CO	-0.284	-0.0003	-0.0909	0.179	-0.0552	-0.194	-0.511	2.57 (inactive)	0.306	-0.0173

SMILES	composite z-score [1]	composite z-score [2]	composite z-score [3]	composite z-score [4]	composite z-score [5]	composite z-score [6]	composite z-score [7]	z-score [8]	composite z-score [9]	composite z-score [10]
COC(=O)[C@H](C)NC(=O)CCC1CC(OC(=O)NCc2ccc3c(c2)OCO3)CC2(CCCC(COC(=O)NCCc3ccc(Cl)cc3)O2)O1 (stereo not given in full)	-0.592	-0.406	-0.0812	0.218	0.576	0.212	0.562	0.628 (inactive)	0.17	-0.126
C[C@@H]1CC[C@H]2C(=O)OC(CN3C(=O)c4ccccc4C3=O)CN2[C@H]1c1ccc(Br)cc1 (stereo not given in full)	-0.138	1	-0.133	0.0468	0.315	0.48	-0.429	1.11 (inactive)	0.362	-0.132
CON=C(C)CCC(=O)OC[C@H]1O[C@H](C#Cc2ccccc2)C=C[C@@H]1Oc1ccc(C)cc1	-0.453	-0.172	-0.0563	0.33	-0.598	0.108	0.394	-0.127 (inactive)	0.423	0.0854
CCOC(=O)[C@H](Cc1ccccc1)NC(=O)CCC1CC(OC(=O)NCc2ccc3c(c2)OCO3)CC2(CCCC(COC(=O)NCCCN3CCCC3=O)O2)O1 (stereo not given in full)	-0.578	0.163	-0.0001	0.377	1.06	0.503	0.85	1.5 (inactive)	0.827	-0.248
CCN1C(C)=C(C(=O)OC)[C@@H](c2ccccc2)N2C(=O)[C@](O)(C(=O)OC)CC(C(C)=O)=C12	-0.619	0.159	-0.205	0.372	0.505	-0.125	-0.254	-1.11 (inactive)	0.101	-0.0618
COc1ccc(OC[C@@H]2CC3[C@@H](c4ccc(Br)cc4)[C@H](C)CC[C@H]3C(=O)O2)cc1 (stereo not given in full)	-0.416	0.138	-0.142	0.0248	0.407	0.093	-0.216	-0.321 (inactive)	0.204	-0.0645
CC#CCOCCC=C1c2ccccc2[C@@H](OC)[C@@H]1C	-0.35	0.575	-0.143	0.452	0.105	-0.361	0.244	0.181 (inactive)	0.359	0.154
CC(C)=CCCC(C)=CCON=C1C[C@@H](O)[C@@H](O)[C@@H]2[C@@H]3C(=O)N(Cc4ccc5c(c4)OCO5)C(=O)[C@@H]3CC[C@@H]12	-0.316	-0.777	-0.241	0.31	0.397	0.364	0.974	0.397 (inactive)	0.396	-0.0618
CO[C@@H]1COC(=O)[C@H](CCSC)NC(=O)CC=C[C@@H](C)COC(=O)[C@@H]2CCCN2C(=O)CC=C[C@H]1C	-0.313	2.62	-0.0659	0.571	0.84	-0.483	0.926	-0.813 (inactive)	0.16	-0.0618
CCc1cc2c(nc1CC)CCN(CCC(C)=NOC[C@@H](C)[C@H](OCc1ccccc1)C(C)C)C2	-0.251	-0.176	-0.226	-1.25	-1.17	-0.769	-0.47	-0.856 (inactive)	-1.36	-0.132
C[C@@H](c1ccccc1)N1C(=O)[C@H]2[C@H]3[C@H](O)[C@H](O)CC(=NOC[C@@H](O)COCc4ccco4)[C@H]3CC[C@H]2C1=O	-0.605	2.38	-0.212	-0.363	-0.206	-0.438	0.919	0.652 (inactive)	0.039	-0.0994
CN1CCc2nc(-c3ccccc3)c(-c3ccccc3)cc2C1	-0.16	0.0357	-0.128	0.239	0.521	-0.013	-0.326	-0.0006 (inactive)	-0.117	-0.148
CC(=O)OC[C@H]1O[C@H](CC=NOC[C@@H](O)COCc2ccco2)C=C[C@@H]1OC(C)=O	-0.37	2.66	-0.186	-0.153	-0.315	-0.974	0.717	-1.31 (inactive)	0.621	0.212
CCc1cc2c(nc1CC)CCN(CCC(C)=NOCC[C@@H]1C=C[C@H](OC(C)=O)[C@@H](COC(C)=O)O1)C2	0.325	1.66	-0.103	-0.213	-0.0544	-0.0974	0.545	0.485 (inactive)	0.851	0.0722
CC(C)[C@@H](OCc1ccccc1)[C@H](C)C=NOC[C@@H](O)[C@H]1O[C@@H]2OC(C)(C)O[C@@H]2[C@H]1O	-0.365	0.116	-0.198	0.492	0.25	0.125	0.361	0.417 (inactive)	0.307	-0.0645
CCOC(=O)CCN1C(=O)[C@H]2[C@H]3[C@H](O)[C@H](O)CC(=NNC(=O)OCc4ccccc4)[C@H]3CC[C@H]2C1=O	-0.594	1.05	-0.133	-0.884	-0.871	-1.03	-1.43	-0.695 (inactive)	0.138	-0.0632
